AmpC detergent: AmpC beta-lactamase inhibition with detergent present | AID 485294 | 370,000 tested, 0.041% active | P00811 | Potency, µM (highest dose often 114 µM), actives largely listed as inhibitors | AmpC hydrolysis of nitrocefin, absorbance 480 nm, 0.01% Triton; also: nearly all actives have a fitted effect of over 25% in size
Target sequence (P00811 whole entry, looked up): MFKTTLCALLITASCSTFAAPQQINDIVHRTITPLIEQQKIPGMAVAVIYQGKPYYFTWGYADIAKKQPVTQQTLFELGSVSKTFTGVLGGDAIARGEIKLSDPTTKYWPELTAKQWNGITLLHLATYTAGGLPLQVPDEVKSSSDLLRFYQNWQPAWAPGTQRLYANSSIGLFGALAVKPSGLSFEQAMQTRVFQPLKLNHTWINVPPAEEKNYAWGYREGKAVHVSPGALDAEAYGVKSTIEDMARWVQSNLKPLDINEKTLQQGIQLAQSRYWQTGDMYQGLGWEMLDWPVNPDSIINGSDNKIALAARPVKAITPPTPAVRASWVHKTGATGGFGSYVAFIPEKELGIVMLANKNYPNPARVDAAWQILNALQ
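AmpC (5.3 nM in the dispensed reagent) in 20 mM phosphate pH 7.0 with 0.01% (detergent screen) or 0.0001% Triton X-100 was preincubated with compounds for 15 min at room temperature. Nitrocefin was then added from an 800 uM solution, and hydrolysis was followed at 480 nm.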
AmpC inh no detg: inhibitors of E. coli AmpC beta-lactamase without detergent. AmpC nitrocefin hydrolysis, absorbance 480 nm, 0.0001% Triton. Potency, µM (series often up to 57.1 µM), actives largely listed as inhibitors. 330,000 tested, 0.52% active; also: nearly all actives have a fitted effect of over 20% in size
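20 mM phosphate pH 7.0 + 0.01% (detergent screen) or 0.0001% Triton X-100; 5.3 nM AmpC reagent; cpd preinc 15 min RT; nitrocefin (800 uM stock) to start; A480 q20 s × 4 min; Activity was normalised to no-enzyme and no-compound control wells.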
HCMV antiviral: inhibitors of human cytomegalovirus. 410,000 tested, 4.5% active. activity change, negative = inhibition, % at 57.5 µM. HFF cells, HCMV-luciferase reporter, 72 h; active compounds read low; in the data active = activity change below about -60%; inconclusive = no clear call, values can overlap the other calls; inactive = above about -39%
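Two compound doses tested in HFFs infected with HCMV-luciferase, MOI 1 PFU/cell, 72 h at 37C. Lysate luminescence read with OneGlo; data normalized against buffer-only and 10uM Salinomycin inhibitor controls.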
HCV inhibitor: HCV inhibition. Huh7.5.1 HCVcc-Cre infection, luciferase reporter, 44 h. Potency, µM (titrated, usually from 41.8 µM), actives largely listed as inhibitors. 340,000 tested, 3.4% active. AID 651820
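Whole-lifecycle infectious HCVcc-Cre system; cells 1,000/well, compound then virus (~0.5 moi) added 4 h after plating, 44 h culture. Luciferase read 15 sec following 15 min substrate incubation, room temp.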
FMDV antiviral: blocks foot and mouth disease virus. FMDV antiviral cell-based qHTS. Potency, µM (doses to about 57.9 µM), hits mostly inhibitors. 410,000 tested, 1.2% active. AID 1159524; calls by dose curve; tested in HEK293T cells; also: read-out not given here; nearly all actives have a fitted effect of over 45% in size
Of the large screens only hits and unclear results are named; the others gave an inactive call; ! = repeats disagree. Sampled rows, rich in hits. Any-hit rate of the full collection: about 7.3%. Unless noted, calls follow the shape of the dose curve; as a rule, active = well fitted curve in the direction sought with a large enough effect; inconclusive = small, poorly fitted or top-dose-only effect, or another doubt; inactive = no such curve, though single readings can be large; an effect the other way counts as inactive or inconclusive.

CC(Oc1ccc(Cl)cc1Cl)C(=O)Nc1ccc2oc(-c3ccncc3)nc2c1 (stereo unspecified)	AmpC detergent inconclusive, HCMV antiviral -74, HCV inhibitor 7.1µM, FMDV antiviral inconclusive
Cc1nnc(SCC(=O)N2CCCC(N3CCN(c4ccc(F)cc4)CC3)C2)o1 (stereo unspecified)	AmpC detergent inconclusive
CCCOc1ccccc1/C=C1\SC(N)=NC1=O	HCMV antiviral -64
O=[N+]([O-])c1ccc2c(c1)C(=NO)c1cc(Cl)c(Cl)cc1-2	HCMV antiviral inconclusive, HCV inhibitor 11µM (no result: AmpC detergent, AmpC inh no detg)
CC(=O)Nc1sc2c(c1C(c1ccc(Cl)cc1)N1CCOCC1)CCCC2 (stereo unspecified)	AmpC detergent inconclusive, HCMV antiviral -94, FMDV antiviral inconclusive
O=C(c1n[nH]c(=O)c2ccccc12)N1CCN(c2ccccc2)CC1	none
CC(=Nc1ccccc1)C1=C(O)C(Cc2ccc(F)cc2)NC1=O (stereo unspecified)	none (no result: AmpC detergent, AmpC inh no detg, HCV inhibitor)
Cc1ccccc1C(=O)N1CCN(c2ccc(NC(=O)c3ccc4c(c3)OCO4)cc2)CC1	HCV inhibitor inconclusive, FMDV antiviral 13µM
CCc1sc(C(=O)N2CCN(C(=O)c3ccccc3)CC2)cc1C	none (no result: AmpC detergent)
Cc1ccc(N2CCN(S(=O)(=O)c3ccc(Cl)c4ccccc34)CC2)c(C)c1	none (no result: AmpC inh no detg, HCV inhibitor)
CCCc1cc(N2CCN(c3ccccc3)CC2)n2cnnc2n1	HCMV antiviral inconclusive, FMDV antiviral inconclusive (no result: AmpC inh no detg, HCV inhibitor)
O=C(NCc1ccc2c(c1)CCN2C(=O)c1ccccc1)Nc1cccc(C(F)(F)F)c1	HCMV antiviral -97, FMDV antiviral inconclusive (no result: AmpC inh no detg, HCV inhibitor)
Cc1cccn2c(=O)c3cc(C(=O)NCc4ccc(F)cc4)c(=N)n(CCCN4CCOCC4)c3nc12	HCV inhibitor inconclusive, FMDV antiviral 4.47µM (no result: AmpC detergent, AmpC inh no detg)
NC(=O)c1ccsc1NC(=O)CSc1ccccc1F	none (no result: FMDV antiviral)
CSc1ccccc1C(=O)NCC1Cc2cc(F)cc(-c3cnccn3)c2O1 (stereo unspecified)	none (no result: AmpC detergent, AmpC inh no detg, HCMV antiviral, HCV inhibitor)
CCCN1C(C)C(C(=O)OCC)=CN(Cc2cccc(I)c2)S1(=O)=O (stereo unspecified)	HCV inhibitor inconclusive, FMDV antiviral 4µM (no result: AmpC detergent, HCMV antiviral)
COc1ccc(/C=N\NC(=O)c2ccccc2F)cc1COc1ccc(F)cc1F	HCMV antiviral -80, HCV inhibitor inconclusive
O=C(OCC(=O)N1CCc2ccccc21)c1c2c(nc3ccccc13)CCCCC2	AmpC detergent inconclusive, HCMV antiviral inconclusive, HCV inhibitor 2.8µM
O=C1c2ccc3c4c(ccc(c24)C(=O)N1c1cccc(O)c1)C(=O)N(c1cccc(O)c1)C3=O	HCMV antiviral -88, HCV inhibitor 5µM, FMDV antiviral inconclusive
CCOc1ccc(C(=O)Nc2cccc(C(=O)O)c2)cc1Cl	AmpC detergent inconclusive, FMDV antiviral 8.9µM
CCC(C)(C)NC(=O)C(c1ccc(F)cc1)N(Cc1cccc(OC)c1)C(=O)c1cnccn1 (stereo unspecified)	none
CN(Cc1ccccc1)C(=O)c1ccc(NC(=O)Cc2ccc(NC(=O)C3CCCN(C(=O)C4CCCCC4)C3)cc2)cc1 (stereo unspecified)	none (no result: AmpC detergent, AmpC inh no detg)
O=C(Nc1cccc(S(=O)(=O)C(F)F)c1)c1ccc(Cl)c(S(=O)(=O)N2CCOCC2)c1	HCMV antiviral inconclusive, HCV inhibitor 13µM, FMDV antiviral 40µM
Cc1nonc1NC(=O)CSc1nc(C23CC4CC(CC(C4)C2)C3)nc2ccccc12	AmpC detergent inconclusive, HCMV antiviral -69, HCV inhibitor inconclusive
Cc1c(NC(=O)c2cc(-c3ccccc3)nc3ccccc23)c(=O)n(-c2ccccc2)n1C	none (no result: AmpC detergent)
O=C1C2C3C=CC(C3)C2C(=O)N1c1ccc(Cc2ccncc2)cc1 (stereo unspecified)	HCMV antiviral -67
CCOc1ccc(CCN2C(=S)N([C@@H](CC(C)C)CN3CCCC3CN3C(=S)NC[C@@H]3Cc3ccccc3)C[C@@H]2CC(C)C)cc1 (stereo partly specified)	HCMV antiviral inconclusive (no result: AmpC detergent, AmpC inh no detg, HCV inhibitor)
Cc1ccccc1C(=O)Nc1nc2nc(C)c(C)c(=O)n2[nH]1	none (no result: AmpC inh no detg, HCV inhibitor)
Cc1cc2ccccc2c(=O)n1CC(=O)N(C)c1ccc(F)cc1	HCMV antiviral -103
N#C/C(=C/c1ccc(N2CCCCCC2)o1)c1ccc(F)cc1	HCV inhibitor inconclusive (no result: AmpC detergent, AmpC inh no detg, HCMV antiviral)
COc1cccc(S(=O)(=O)c2nc(C)c3c(n2)CCC3)c1	HCMV antiviral -81, FMDV antiviral 13µM
COc1ccc(-c2nc3c4c(ncn3n2)-c2ccccc2CC42CCCC2)cc1	HCV inhibitor inconclusive, FMDV antiviral 32µM
CC(=O)N[C@@H]1C=C[C@@H](CC(=O)NCc2ccc(Cl)cc2)O[C@@H]1CO	none (no result: AmpC detergent, AmpC inh no detg, HCV inhibitor)
O=C(CSc1nnc(-c2ccc(Cl)cc2)n1Cc1ccco1)Nc1ccc2c(c1)OCCO2	HCMV antiviral inconclusive, FMDV antiviral inconclusive
c1ccc2c(Nc3nnc(-c4ccncc4)s3)cccc2c1	AmpC inh no detg 10µM, HCV inhibitor inconclusive (no result: FMDV antiviral)
CCCN(CC(=O)Nc1ccccc1C)C(=O)/C=C/c1ccc(OCC)c(OC)c1	AmpC detergent inconclusive, HCV inhibitor inconclusive
CCc1ccc(OCC(=O)N(Cc2ccc(C)cc2)Cc2ccco2)cc1	none (no result: AmpC inh no detg, HCV inhibitor)
CCc1ccc(CNC(=O)c2ccc(NC(=O)N3CCCCc4ccccc43)cc2)cc1	none (no result: AmpC inh no detg, HCV inhibitor)
O=C(C[C@H]1CC[C@@H]2[C@H](COC[C@@H](O)CN2C(=O)C2CC2)O1)NCc1ccccc1Cl	none (no result: AmpC detergent, AmpC inh no detg, HCV inhibitor)
Clc1cc2cccnc2c2ncccc12	HCMV antiviral -96, HCV inhibitor 2.8µM
CCOc1ccccc1C1N=C(c2ccc(OC)cc2)CC(c2ccccc2O)N1 (stereo unspecified)	AmpC inh no detg 32µM, HCV inhibitor inconclusive
Nc1c(C(=O)Nc2ccc(Cl)c(C(F)(F)F)c2)sc2nc3c(cc12)N1CCC3CC1	HCMV antiviral -93, FMDV antiviral inconclusive (no result: AmpC inh no detg, HCV inhibitor)
CCOC(=O)c1c(-n2c(C)cc(/C=C3/C(=O)NC(=O)N(CC)C3=O)c2C)sc2c1CCCC2	FMDV antiviral inconclusive (no result: AmpC detergent, AmpC inh no detg)
COCCn1ccc2c(OCC(=O)Nc3cccc(OC)c3)cccc2c1=O	FMDV antiviral inconclusive (no result: AmpC inh no detg, HCV inhibitor)
Cc1ccccc1CNc1ccc(C(CC(N)=O)NC(=O)c2ccccc2)cc1[N+](=O)[O-] (stereo unspecified)	HCMV antiviral inconclusive, HCV inhibitor 11µM
CN(Cc1ccccc1)C(=O)c1ccc(NC(=O)C2CCCN(C(=O)OC(C)(C)C)C2)cc1 (stereo unspecified)	HCV inhibitor 6.3µM, FMDV antiviral inconclusive (no result: AmpC detergent)
COc1ccc2c(c1)CC/C(=C\c1ccc(OC)c(Cn3nc(C)cc3C)c1)C2=O	HCV inhibitor 4µM, FMDV antiviral inconclusive
COc1ccc(OCc2nc3c4c(ncn3n2)-c2ccccc2CC42CCCC2)cc1	AmpC detergent inconclusive, HCMV antiviral inconclusive, HCV inhibitor inconclusive, FMDV antiviral inconclusive
O=C(c1ccc([N+](=O)[O-])cc1)N1CCc2ccccc2C1	AmpC detergent inconclusive, HCMV antiviral -68
CCOC(=O)/C(C#N)=C\c1ccc(O)c(OC)c1	none
Cc1ccc(OCCCCN(C)Cc2ccccc2)c(Br)c1	HCV inhibitor inconclusive, FMDV antiviral inconclusive
COc1ccc(Nc2cc3[nH]c(-c4cccc(C(F)(F)F)c4)cc3cn2)cc1OC	none (no result: AmpC detergent, AmpC inh no detg, HCV inhibitor, FMDV antiviral)
Cc1cc(NC(=O)c2ccc3c(c2)OCCO3)ccc1NC(=O)c1ccco1	HCV inhibitor inconclusive
CCOC(=O)C(=O)/C(C#N)=C/Nc1ccccc1	none
O=C(Oc1ccccc1)N1CCC2(CC1)CN(c1ccccc1)C2	none (no result: AmpC detergent, AmpC inh no detg, HCMV antiviral, HCV inhibitor)
Cc1cccc2cc(CN(Cc3cccs3)C3(c4nnnn4C4CCCC4)CCCC3)c(=O)[nH]c12	AmpC detergent inconclusive, HCMV antiviral -70
COc1ccc(CC(=O)Nc2cccc3ccccc23)cc1OC	HCMV antiviral -85, HCV inhibitor inconclusive, FMDV antiviral inconclusive

Screening results (PubChem BioAssay)
